Each structure is given as a SMILES string. A number with no mark means an inactive call. Results filed as inconclusive are left out. The source made the active and inactive calls. Unless noted, the call rests on the fitted dose curve; in most records, active means well fitted curve in the direction sought with a large enough effect; inconclusive means small, poorly fitted or top-dose-only effect, or another doubt; inactive means no such curve, though single readings can be large; an effect the other way counts as inactive or inconclusive.

Consider one compound from PubChem BioAssay (NCATS).

Assay [1] has as its target Thyroid hormone receptor beta (Homo sapiens) (UniProt P10828). The assay is described as follows: qHTS assay for small molecule antagonists of thyroid hormone receptor beta signaling (AID 588547; active means well fitted inhibition curve with a large enough effect in the signal ratio, with a control signal flat, not every such curve was filed as active; the % refers to the signal ratio;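 further: cells stimulated with 0.4 nM T3 agonist during compound exposure; series mostly up to about 77 µM; on the % scale 0 is the no-effect control and ±100 the full control effect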). Conditions: TR-UAS-bla HEK293, beta-lactamase ratio, antagonist mode, 18 h. The method in brief:
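TR-UAS-bla GripTite HEK293 cells in 2% charcoal/dextran FBS medium were preincubated 4 h at 37 C, given compound (0.59 nM to 92 uM) plus 0.4 nM T3 (final) for 18 h, then CCF4 for 2 h at RT; Hill fit gave IC50.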
A general note: qHTS replaces the single test concentration by a dilution series.

Assay [2] is described as follows: qHTS assay for small molecule disruptors of the mitochondrial membrane potential - 1 hr assay (AID 651754; calls by dose curve; further: on the % scale 0 is the no-effect control and ±100 the full control effect; nearly all actives have a fitted effect of over 35% in size). The method in brief: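 In this qHTS format, a 1 hr compound treatment of HepG2 cells precedes Mito-MPS staining, and membrane potential is judged from aggregate (red) against monomer (green) fluorescence intensity.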
A short description of assay [3]: qHTS assay for small molecule disruptors of the mitochondrial membrane potential - 5 hr assay (AID 651755; calls by dose curve; further: on the % scale 0 is the no-effect control and ±100 the full control effect; nearly all actives have a fitted effect of over 40% in size). The method in brief: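 Seed HepG2 overnight, add compound, incubate 5 hr at 37C and 5% CO2, stain 30 min with Mito-MPS, then measure monomer (490/535 nm) and aggregate (540/590 nm) fluorescence.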
Assay [4] concerns the target Tumor necrosis factor (Homo sapiens) (UniProt P01375). The assay is described as follows: qHTS assay to identify small molecules that stimulate Tumor Necrosis Factor-alpha (TNF-alpha) secretion (AID 651757; active means well fitted curve in the direction sought with a large enough effect in the signal ratio; the % refers to the signal ratio; further: 0% is about no effect). The method in brief: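 Using 3000 THP-1 cells per well, compounds and controls were applied for 17 hrs at 37 C. Detection followed with two labeled anti-TNF-alpha antibodies (cryptate donor, XL665 acceptor) for 3 hr at room temperature, measured by TR-FRET.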

Assay [5] is described as follows: qHTS assay for environmental chemicals that activate the Aryl hydrocarbon Receptor (AhR) signaling pathway (AID 651777). Further: % of control where 0% means no effect; nearly all actives have a fitted effect of over 15% in size. The note with it: 1A2-DRE human hepatoma cells, luciferase, 24 h; activation: active compounds read high. The method in brief: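 Stable CYP1A2 promoter/DRE-luciferase human hepatoma line treated 24 hr; One-Glo luminescence, 30 min RT.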
Assay [6] concerns the target Peroxisome proliferator-activated receptor alpha (Homo sapiens) (UniProt Q07869). Description: qHTS assay for small molecule agonists of the peroxisome proliferator-activated receptor alpha (PPARalpha) signaling pathway (AID 651778). Further: % of control where 0% means no effect. Conditions: PathHunter PPARalpha complementation, chemiluminescence, 6 h; active compounds read high. The method in brief:
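Cells plated at 2,000/well and held overnight at 37 C, 5% CO2, then compound added by pin tool for 6 hr; after PathHunter detection reagent and 60 min at room temperature, chemiluminescence from enzyme complementation was read.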

Assay [7] has as its target Nuclear receptor ROR-gamma (Homo sapiens) (UniProt P51449). The assay is described as follows: qHTS assay for small molecule antagonists of the retinoid-related orphan receptor gamma (ROR-gamma) signaling pathway (AID 651802).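 Further: luciferase reporter luminescence driven by ROR response element; series mostly up to about 92 µM; on the % scale 0 is the no-effect control and ±100 the full control effect; nearly all actives have a fitted effect of over 60% in size.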 The method in brief: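 Doxycycline-induced reporter activity in engineered CHO cells (TET-inducible ROR, RORE-LUC) was measured by luminescence after 16hr compound exposure at 37C.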

Assay [8] can be described thus: qHTS assay for small molecule agonists of the antioxidant response element (ARE) signaling pathway measured by Nrf2-dependant transcriptional activity (AID 720636; active means well fitted curve in the direction sought with a large enough effect in the repeat runs; an effect the other way counts as inactive or inconclusive;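 further: HepG2 cells with an ARE-driven luciferase reporter; % of control where 0% means no effect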). The method in brief:
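Reporter gene assay, HepG2 ARE-luc: 16 hr compound, 37 C, 5% CO2; read-out luciferase luminescence.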

A short description of assay [9]: qHTS assay for small molecule antagonists of the retinoid-related orphan receptor gamma (ROR-gamma) signaling pathway - cell viability counter screen (AID 720652; active means well fitted curve in the direction sought with a large enough effect in the repeat runs; an effect the other way counts as inactive or inconclusive;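 further: series mostly up to about 92 µM; compound exposure lasted 16 hr before ATP read; on the % scale 0 is the no-effect control and ±100 the full control effect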). The method in brief: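 ATP-based viability readout in the ROR-gamma reporter CHO cells after 16 hr compound exposure under doxycycline induction.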
Assay [10] in a line: qHTS assay for small molecule agonists of the antioxidant response element (ARE) signaling pathway measured by Nrf2-dependant transcriptional activity - cell viability counter screen (AID 720653; active means well fitted curve in the direction sought with a large enough effect in the repeat runs; an effect the other way counts as inactive or inconclusive; further: on the % scale 0 is the no-effect control and ±100 the full control effect). The note with it: ARE-bla HepG2 viability, CellTiter-Glo ATP luminescence, 16 h; max response: active compounds read low. The method in brief:
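ARE-bla HepG2 cells (2,000/well) rested 5 hrs at 37C/5% CO2, then exposed to compounds in DMSO for 16 hrs. Viability was read in the same wells as intracellular ATP by luminescence, 30 min at room temperature after reagent addition.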

Assay [11] in a line: qHTS assay for cell viability of HEK293 cells (AID 743288). Further: on the % scale 0 is the no-effect control and ±100 the full control effect; nearly all actives have a fitted effect of over 50% in size. Conditions: ATP luminescence (CellTiter-Glo), 18 h; max response: active compounds read low. The method in brief:
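Readout is luciferase-coupled ATP content (CellTiter-Glo luminescence, 30 min room temperature) as a measure of metabolically competent cells. Parental HEK293 cells were plated 5 h or more before compound addition, then treated 18 h at 37 C.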

Assay [12] can be described thus: qHTS assay for cell viability of the p53RE-bla HCT-116 cell line (AID 743292). Further: on the % scale 0 is the no-effect control and ±100 the full control effect; nearly all actives have a fitted effect of over 55% in size. The method in brief: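 Readout: CellTiter-Glo luminescence after 30 min RT. Treatment: compounds in DMSO, 16 h, 37 C. Cells: CellSensor p53RE-bla HCT-116, 4,000/well, preincubated 5 h.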
A short description of assay [13]: qHTS for Inhibitors of the Functional Ribonucleoprotein Complex (vRNP) of Lassa (LASV) Arenavirus: LASV Primary Screen - GLuc reporter signal (AID 1347082; calls by dose curve; tested in HEK293 reporter line; further: series mostly up to about 57 µM; on the % scale 0 is the no-effect control and ±100 the full control effect; nearly all actives have a fitted effect of over 60% in size).
Assay [14] is described as follows: qHTS for Inhibitors of the Functional Ribonucleoprotein Complex (vRNP) of Lassa (LASV) Arenavirus: Viability assay - alamar blue signal for LASV Primary Screen (AID 1347083; calls by dose curve; tested in HEK293 reporter line; further: series mostly up to about 57 µM; on the % scale 0 is the no-effect control and ±100 the full control effect; nearly all actives have a fitted effect of over 80% in size).
Assay [15] in a line: qHTS for Inhibitors of the Functional Ribonucleoprotein Complex (vRNP) of Lymphocytic Choriomeningitis Arenaviruses (LCMV): Viability assay - alamar blue signal for LCMV Primary Screen (AID 1347085; calls by dose curve; tested in HEK293 reporter line; further: series mostly up to about 57 µM; on the % scale 0 is the no-effect control and ±100 the full control effect; nearly all actives have a fitted effect of over 80% in size).
Assay [16] deals with Nucleoprotein (Lymphocytic choriomeningitis virus (strain Armstrong)) (UniProt P09992). Description: qHTS for Inhibitors of the Functional Ribonucleoprotein Complex (vRNP) of Lymphocytic Choriomeningitis Arenaviruses (LCMV): LCMV Primary Screen - GLuc reporter signal (AID 1347086; calls by dose curve; further: series mostly up to about 57 µM; on the % scale 0 is the no-effect control and ±100 the full control effect; nearly all actives have a fitted effect of over 70% in size).
The target of assay [17] is Rap guanine nucleotide exchange factor 3 (Homo sapiens) (UniProt O95398). Description: Confirmatory qHTS for agonist of cAMP-regulated guanine nucleotide exchange factor 3 (EPAC1) (AID 1645881).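 Further: EPAC1 catalysed release of BODIPY-GDP from Rap1B seen as fluorescence loss; 100% = effect of cAMP agonist control; nearly all actives have a fitted effect of over 75% in size.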
The target in assay [18] is Rap guanine nucleotide exchange factor 4 (Homo sapiens) (UniProt Q8WZA2). The assay is described as follows: Confirmatory qHTS for agonist of cAMP-regulated guanine nucleotide exchange factor 4 (EPAC2) (AID 1645884).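 Further: nucleotide exchange releases bodipy-GDP from Rap1 and this lowers its fluorescence; on the % scale 0 is the no-effect control and ±100 the full control effect; nearly all actives have a fitted effect of over 65% in size.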
The target is the same in assay [19]. The assay is described as follows: Confirmatory qHTS for antagonist of cAMP-regulated guanine nucleotide exchange factor 4 (EPAC2) (AID 1645885). Further: potency means the concentration at half of the fitted maximal effect; nearly all actives have a fitted effect of over 25% in size.
Assay [20] has as its target Rap guanine nucleotide exchange factor 3 (Homo sapiens) (UniProt O95398). The assay is described as follows: Counterscreen qHTS for antagonist of cAMP-regulated guanine nucleotide exchange factor 3 (EPAC1) (AID 1645888).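 Further: fluorescence loss as bound BODIPY-GDP is released from Rap1B; % of control where 0% means no effect.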 The method in brief:
(§1)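 Measured: fluorescence of BODIPY-GDP bound to Rap1B, which falls as exchange proceeds. Conditions include 50 uM competing GDP, 5 and 30 min reads, and a later cAMP challenge for antagonist detection.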
For orientation: A counterscreen serves to expose hits that act by an unwanted route or on another target.

Assay [21] has the same target. Description: Counterscreen qHTS for agonist of cAMP-regulated guanine nucleotide exchange factor 3 (EPAC1) (AID 1645889). Further: % of control where 0% means no effect; nearly all actives have a fitted effect of over 40% in size. The method in brief:
as §1

Assay [22] addresses Nuclear receptor subfamily 1 group I member 2 (Rattus norvegicus) (UniProt Q9R1A7). Description: qHTS assay for small molecule activators of the rat pregnane X receptor (rPXR) signaling pathway (AID 651751; call rule not given here; further: 0% is about no effect). Conditions: rPXR reporter cells, luciferase (One-Glo), 24 h.
Assay [23] can be described thus: qHTS assay for small molecule activators of the human pregnane X receptor (PXR) signaling pathway (AID 720659; call rule not given here; further: 0% is about no effect).

Sequence of Rap guanine nucleotide exchange factor 4 (Homo sapiens) (Q8WZA2 whole entry, looked up): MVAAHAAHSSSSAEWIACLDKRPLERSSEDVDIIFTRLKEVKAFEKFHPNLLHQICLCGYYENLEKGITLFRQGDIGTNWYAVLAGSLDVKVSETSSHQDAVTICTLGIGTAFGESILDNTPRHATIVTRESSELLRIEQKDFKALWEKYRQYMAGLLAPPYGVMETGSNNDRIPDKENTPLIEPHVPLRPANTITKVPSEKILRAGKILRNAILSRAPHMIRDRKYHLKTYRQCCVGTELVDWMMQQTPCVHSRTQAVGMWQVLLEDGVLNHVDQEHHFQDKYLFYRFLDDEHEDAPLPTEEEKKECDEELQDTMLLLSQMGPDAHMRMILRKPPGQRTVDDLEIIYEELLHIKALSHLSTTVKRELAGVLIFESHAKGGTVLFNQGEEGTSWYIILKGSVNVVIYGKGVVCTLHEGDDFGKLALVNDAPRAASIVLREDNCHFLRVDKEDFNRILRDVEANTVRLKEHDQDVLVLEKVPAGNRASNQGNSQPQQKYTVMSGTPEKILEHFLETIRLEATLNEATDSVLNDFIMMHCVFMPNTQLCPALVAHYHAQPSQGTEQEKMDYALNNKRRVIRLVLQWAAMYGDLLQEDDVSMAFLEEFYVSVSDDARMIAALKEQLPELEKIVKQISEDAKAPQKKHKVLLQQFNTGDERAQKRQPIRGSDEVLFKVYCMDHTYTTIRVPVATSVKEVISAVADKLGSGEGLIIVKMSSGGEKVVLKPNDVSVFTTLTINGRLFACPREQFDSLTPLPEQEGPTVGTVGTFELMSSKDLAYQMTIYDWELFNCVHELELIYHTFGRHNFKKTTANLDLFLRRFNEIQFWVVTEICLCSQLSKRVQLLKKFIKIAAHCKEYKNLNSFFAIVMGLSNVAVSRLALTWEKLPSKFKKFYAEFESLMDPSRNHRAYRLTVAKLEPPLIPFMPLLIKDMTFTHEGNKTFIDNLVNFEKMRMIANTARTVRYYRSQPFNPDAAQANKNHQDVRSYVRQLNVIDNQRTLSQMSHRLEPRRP
Sequence of Rap guanine nucleotide exchange factor 3 (Homo sapiens) (O95398 whole entry, looked up): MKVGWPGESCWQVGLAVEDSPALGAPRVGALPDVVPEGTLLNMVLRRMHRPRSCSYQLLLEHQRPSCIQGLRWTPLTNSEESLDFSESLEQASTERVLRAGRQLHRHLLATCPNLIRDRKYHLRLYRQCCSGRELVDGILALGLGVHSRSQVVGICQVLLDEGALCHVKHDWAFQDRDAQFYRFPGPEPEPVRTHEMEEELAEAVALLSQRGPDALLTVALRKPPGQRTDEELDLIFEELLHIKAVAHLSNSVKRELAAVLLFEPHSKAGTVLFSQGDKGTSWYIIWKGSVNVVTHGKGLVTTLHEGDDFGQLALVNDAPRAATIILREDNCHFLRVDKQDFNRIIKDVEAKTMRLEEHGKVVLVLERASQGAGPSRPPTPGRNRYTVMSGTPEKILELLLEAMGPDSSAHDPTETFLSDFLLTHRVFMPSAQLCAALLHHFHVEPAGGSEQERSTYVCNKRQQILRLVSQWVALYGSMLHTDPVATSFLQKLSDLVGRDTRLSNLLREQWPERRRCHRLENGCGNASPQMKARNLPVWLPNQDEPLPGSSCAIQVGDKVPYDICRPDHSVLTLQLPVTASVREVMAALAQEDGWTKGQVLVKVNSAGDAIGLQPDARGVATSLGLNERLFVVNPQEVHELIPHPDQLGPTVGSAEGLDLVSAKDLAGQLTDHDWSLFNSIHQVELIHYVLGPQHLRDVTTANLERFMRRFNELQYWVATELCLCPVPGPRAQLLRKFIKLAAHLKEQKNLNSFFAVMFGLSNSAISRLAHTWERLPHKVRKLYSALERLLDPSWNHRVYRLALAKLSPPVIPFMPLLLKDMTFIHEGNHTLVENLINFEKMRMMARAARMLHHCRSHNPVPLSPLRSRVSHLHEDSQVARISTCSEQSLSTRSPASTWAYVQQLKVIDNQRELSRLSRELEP
Sequence of Peroxisome proliferator-activated receptor alpha (Homo sapiens) (Q07869 whole entry, looked up): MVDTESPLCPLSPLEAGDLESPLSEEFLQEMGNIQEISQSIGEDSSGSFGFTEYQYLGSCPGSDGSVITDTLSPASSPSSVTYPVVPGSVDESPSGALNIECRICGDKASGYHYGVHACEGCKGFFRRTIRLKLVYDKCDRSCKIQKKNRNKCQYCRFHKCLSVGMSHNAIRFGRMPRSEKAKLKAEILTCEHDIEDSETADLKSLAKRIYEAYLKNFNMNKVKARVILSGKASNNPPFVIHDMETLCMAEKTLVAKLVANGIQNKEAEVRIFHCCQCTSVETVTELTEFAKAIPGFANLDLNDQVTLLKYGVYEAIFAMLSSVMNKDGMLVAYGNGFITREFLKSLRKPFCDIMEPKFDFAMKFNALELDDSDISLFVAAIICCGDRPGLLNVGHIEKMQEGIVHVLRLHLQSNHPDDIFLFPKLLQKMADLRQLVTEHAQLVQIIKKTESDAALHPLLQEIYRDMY
Sequence of Thyroid hormone receptor beta (Homo sapiens) (P10828 whole entry, looked up): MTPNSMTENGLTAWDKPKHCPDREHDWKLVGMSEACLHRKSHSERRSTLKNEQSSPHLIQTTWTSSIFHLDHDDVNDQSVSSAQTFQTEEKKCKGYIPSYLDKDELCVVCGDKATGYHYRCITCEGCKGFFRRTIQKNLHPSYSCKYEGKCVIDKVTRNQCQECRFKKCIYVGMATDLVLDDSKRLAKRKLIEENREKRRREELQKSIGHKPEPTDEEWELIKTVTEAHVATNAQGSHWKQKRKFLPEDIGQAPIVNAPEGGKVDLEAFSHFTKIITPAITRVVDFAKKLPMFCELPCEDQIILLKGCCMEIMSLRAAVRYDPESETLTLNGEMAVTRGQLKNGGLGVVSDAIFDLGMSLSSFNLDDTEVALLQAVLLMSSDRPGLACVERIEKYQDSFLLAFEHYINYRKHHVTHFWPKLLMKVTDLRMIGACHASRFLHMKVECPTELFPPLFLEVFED
Sequence of Tumor necrosis factor (Homo sapiens) (P01375 whole entry, looked up): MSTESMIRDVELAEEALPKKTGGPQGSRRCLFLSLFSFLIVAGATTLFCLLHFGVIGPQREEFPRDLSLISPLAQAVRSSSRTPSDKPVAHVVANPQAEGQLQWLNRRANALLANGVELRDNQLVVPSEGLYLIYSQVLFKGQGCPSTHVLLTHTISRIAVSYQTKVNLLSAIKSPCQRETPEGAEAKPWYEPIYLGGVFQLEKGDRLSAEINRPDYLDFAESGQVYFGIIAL
Sequence of Nuclear receptor ROR-gamma (Homo sapiens) (P51449 whole entry, looked up): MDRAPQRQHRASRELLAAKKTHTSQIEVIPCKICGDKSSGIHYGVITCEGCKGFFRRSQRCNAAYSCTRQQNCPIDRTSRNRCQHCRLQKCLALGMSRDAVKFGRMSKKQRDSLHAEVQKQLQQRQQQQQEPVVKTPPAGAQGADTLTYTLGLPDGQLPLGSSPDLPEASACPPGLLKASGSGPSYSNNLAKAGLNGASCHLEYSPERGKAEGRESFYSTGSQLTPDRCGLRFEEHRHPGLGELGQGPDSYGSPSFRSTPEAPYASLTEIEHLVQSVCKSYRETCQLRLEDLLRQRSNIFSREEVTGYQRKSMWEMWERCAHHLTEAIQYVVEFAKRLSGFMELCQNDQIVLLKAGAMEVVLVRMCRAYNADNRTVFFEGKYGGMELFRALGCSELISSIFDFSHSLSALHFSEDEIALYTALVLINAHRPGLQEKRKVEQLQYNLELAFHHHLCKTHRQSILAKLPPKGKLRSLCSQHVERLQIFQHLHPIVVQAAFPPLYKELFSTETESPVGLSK
Sequence of Nucleoprotein (Lymphocytic choriomeningitis virus (strain Armstrong)) (P09992 whole entry, looked up): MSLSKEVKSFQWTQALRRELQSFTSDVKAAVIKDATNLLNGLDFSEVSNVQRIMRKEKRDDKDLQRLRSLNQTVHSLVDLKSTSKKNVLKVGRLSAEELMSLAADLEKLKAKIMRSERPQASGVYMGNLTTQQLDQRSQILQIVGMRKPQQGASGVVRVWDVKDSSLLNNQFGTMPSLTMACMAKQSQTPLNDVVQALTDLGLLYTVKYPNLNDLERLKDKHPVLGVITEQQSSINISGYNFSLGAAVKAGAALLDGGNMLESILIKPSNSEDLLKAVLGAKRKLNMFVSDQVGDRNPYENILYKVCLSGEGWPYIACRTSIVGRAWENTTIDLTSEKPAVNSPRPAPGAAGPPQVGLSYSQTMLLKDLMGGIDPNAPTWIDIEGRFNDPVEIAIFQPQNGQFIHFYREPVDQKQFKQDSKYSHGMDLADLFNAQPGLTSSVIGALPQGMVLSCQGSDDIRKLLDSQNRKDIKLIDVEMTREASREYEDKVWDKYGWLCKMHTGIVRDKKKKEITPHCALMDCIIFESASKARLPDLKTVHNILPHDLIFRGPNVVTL
Sequence of Nuclear receptor subfamily 1 group I member 2 (Rattus norvegicus) (Q9R1A7 whole entry, looked up): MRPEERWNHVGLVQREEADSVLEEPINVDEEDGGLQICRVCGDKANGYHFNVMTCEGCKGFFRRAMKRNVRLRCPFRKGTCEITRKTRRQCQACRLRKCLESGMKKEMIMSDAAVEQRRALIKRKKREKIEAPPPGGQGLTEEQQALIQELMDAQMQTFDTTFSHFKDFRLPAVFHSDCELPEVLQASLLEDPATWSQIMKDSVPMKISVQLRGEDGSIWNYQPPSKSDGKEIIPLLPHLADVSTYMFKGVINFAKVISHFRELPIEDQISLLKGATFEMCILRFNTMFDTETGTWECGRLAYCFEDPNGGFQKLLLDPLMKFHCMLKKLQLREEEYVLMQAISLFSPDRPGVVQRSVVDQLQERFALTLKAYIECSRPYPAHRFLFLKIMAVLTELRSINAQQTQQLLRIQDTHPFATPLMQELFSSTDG

As for `CC(C)COC(=O)c1ccccc1C(=O)OCC(C)C`, the activity change % (negative = inhibition) in assay [1] is 9.26%. Besides, the Potency entry in [2], in assay [3], in assay [7], in [8], in [13] and in [14] was “inactive” throughout. In addition, the Potency result in [15] and in assay [16] was “inactive” in each case. Further, the outcome in assay [4], in assay [9], in assay [12], in assay [17], in assay [18] and in assay [20] was inactive. Further, the result in assay [21] and in assay [23] was inactive. For the same compound, the activation in [5] was 0.543%. The max response was -0.716% in assay [6], 7.97% in [10], 0.653% in assay [11] and -3.74% in [22]. Further, the Potency in [19] is 37.9 µM (active).
